From ChEMBL document CHEMBL4513216, “Probing the Open Global Health Chemical Diversity Library for Multistage-Active Starting Points for Next-Generation Antimalarials” (ACS Infect Dis, 2020)
Out of some 65,000 compounds screened, about 2,100 (3.2%) showed an effect of 50% or more. The median lay at about -52%. The entries come from a sample that favours strong results as a whole.

tested on: Plasmodium falciparum; assay: Screen against P. falciparum Asexual Blood Stage (ABS), at 5uM; assay type: functional, Dd2; conditions: tested at 5 uM

First: O=C1[C@@H]2CCN(C3CCC3)C[C@@H]2OCCN1Cc1ccncc1
Second: CS(=O)(=O)N1CCO[C@@H]2CN(Cc3ccncc3)C[C@@H]2C1
The INHIBITION of the first is lower: -35.3% for the first, -25.9% for the second.

First: COc1cccc(CN(C)C(C)c2ccco2)c1OCCn1ccnc1 (centres undefined)
Second: COc1ccccc1CN(C)C(=O)CN1CC(n2nc(C)cc2C)C1
The INHIBITION of the first is lower: 71.8% for the first, 78.2% for the second.

Compared with `CNC(=O)CN1C(=O)CCC12CCCN(Cc1ccccn1)C2` (centres undefined), `CN1C(=O)CCC12CCCN(Cc1nccs1)C2` (centres undefined) is lower in INHIBITION: -14.2% for the first, -74.2% for the second.

Going from `CN(C)CCN1C(=O)CCCC12CCCN(Cc1cccs1)C2` (centres undefined) to `Cc1cnc(N2CCC3(CC2)CN(Cc2cccs2)CCO3)nc1`, the INHIBITION falls from 73.5% to -35.2%.

First: COCCC1(CNC(=O)Nc2ccnc(C)c2)CCCC1
Second: COCCN1C[C@@H]2OCCN(c3ccnc(N(C)C)n3)[C@@H]2C1
The INHIBITION of the first is higher: 72.6% for the first, -31.1% for the second.

Compared with `Cc1ncc(CN2C[C@H]3CC(OCc4ccccc4)C[C@H]3C2)cn1` (some centres undefined), `Cc1cccc(CN2C[C@H](OCc3ccccn3)[C@H]3COC[C@H]32)n1` is higher in INHIBITION: -74.6% for the first, -21.3% for the second.

Compared with `Cc1ccc2c(n1)N(CCn1cccn1)CCN(CC1CC1)C2`, `Cc1ccc2c(n1)N(CC1CC1)CCN(Cc1ccco1)C2` is lower in INHIBITION: 77.6% for the first, -45.2% for the second.

Compared with `Cc1ccc2c(n1)N(CC1CC1)CCN(S(=O)(=O)C1CC1)C2`, `Cc1ccc2c(n1)N(C)CCN(Cc1cnn(C)c1)C2` is lower in INHIBITION: -28.5% for the first, -35.9% for the second.

First: O[C@]12CCNC[C@H]1CN(c1ccnc3ccccc13)CC2
Second: O[C@]12CCNC[C@H]1CN(c1nccc3ccccc13)CC2
The INHIBITION of the first is higher: 92% for the first, -5.03% for the second.

Compared with `Cc1nnc(N2CC[C@@]3(O)CCNC[C@H]3C2)c2ccccc12`, `CCN1CCC2(CC1)CC(NCc1cccc(C)n1)c1ccccc1O2` (centres undefined) is higher in INHIBITION: -14.9% for the first, 91.3% for the second.

Compared with `Cc1cnc(N2CCC3(CCCCN3C)C2)nc1` (centres undefined), `O=C1N(c2cncnc2)CCC12CCCN(Cc1ccccn1)C2` (centres undefined) is lower in INHIBITION: -23.5% for the first, -36.2% for the second.

Going from `CC(C)(C)CC(=O)N1C[C@H]2CCN[C@H]2C1` to `Cc1ccc(C(=O)N2C[C@@H]3CCCO[C@@H]3[C@H](N3CCCC3)C2)cn1`, the INHIBITION falls from -36.7% to -108%.

Going from `Cc1cc(CN2C[C@@H]3COC[C@H](C(=O)N4CCCCO4)[C@@H]3C2)no1` to `Cc1csc([C@H]2C[C@@H]3CCN(Cc4cc(C)on4)C[C@H]3O2)n1`, the INHIBITION rises from -158% to -69.7%.

Compared with `CN(C)C(=O)CN1CCN(c2ncccn2)[C@@H]2CS(=O)(=O)C[C@@H]21`, `CN(C)C(=O)CN1CCC2(CCCN(Cc3cccnc3)C2)C1=O` (centres undefined) is higher in INHIBITION: -100% for the first, -34% for the second.

Compared with `CCN1CCC2(CC1)CC(Nc1ncccn1)CO2` (centres undefined), `CCN1CCC2(CC1)CC(NCc1ccncc1)c1ccccc1O2` (centres undefined) is higher in INHIBITION: -11% for the first, 77.7% for the second.

Going from `CCN1CCN(C)C2(CCN(Cc3cccc(C)n3)CC2)C1=O` to `Cc1cccc(CN2CCC3(CCN(c4cccnc4)C3=O)C2)n1` (centres undefined), the INHIBITION rises from -50.7% to -18.3%.

Going from `CCN1CCC2(CC1)CC(NCc1cccs1)c1ccccc1O2` (centres undefined) to `O=C1Nc2ccccc2C12CCN(Cc1cccs1)CC2`, the INHIBITION falls from 85.8% to -14.5%.

Compared with `O=C1NCC2(CCCN(Cc3ccncc3)C2)Oc2ccccc21` (centres undefined), `CN1CCN(Cc2ccc(F)cc2)Cc2cccnc21` is higher in INHIBITION: -7.11% for the first, -5.74% for the second.

First: O=C(Nc1cccnc1)[C@H]1CO[C@H]2CCNC[C@H]2C1
Second: O=C(c1cccnc1)N1CCO[C@@H]2CNC[C@@H]21
The INHIBITION of the first is lower: -181% for the first, -20.6% for the second.

Compared with `Cc1noc(C)c1CN1CCO[C@H]2CN(Cc3cccnc3)C[C@H]21`, `CNC(=O)[C@@]12CCO[C@@H]1CCN(Cc1c(C)noc1C)C2` is lower in INHIBITION: 0.607% for the first, -74.2% for the second.

Compared with `CCc1ccc(CN2CCN(C)c3ncccc3C2)o1`, `CN1CCN(S(C)(=O)=O)Cc2cccnc21` is higher in INHIBITION: -114% for the first, -87.7% for the second.

Going from `O=c1[nH]cnc2[nH]c(N3CCNCC3)nc12` to `Cn1cc(C(=O)NCc2cncc3c2CCNC3)cn1`, the INHIBITION rises from -168% to -118%.

Compared with `Cc1cccc(CN2C[C@@H](NC(=O)C3CCC3)[C@H]3COC[C@H]32)n1`, `Fc1cccnc1O[C@@H]1CN(Cc2ccccn2)[C@@H]2CCCO[C@@H]21` is higher in INHIBITION: -50.1% for the first, -14% for the second.

Compared with `COc1ccc(Cl)cc1CN(C)C(=O)CN1C(=O)CCC1C` (centres undefined), `CCc1nnc(CN(C)C(=O)CN2CC(c3ccccc3)CC2=O)o1` (centres undefined) is lower in INHIBITION: -38.8% for the first, -112% for the second.

First: c1cncc(OC[C@@]23CCO[C@@H]2CCN(Cc2cccs2)C3)c1
Second: CN1CCCCC1c1ncc2c(n1)CCN(CCCc1ccccc1)C2 (centres undefined)
The INHIBITION of the first is lower: -5.17% for the first, 89.2% for the second.

Going from `NCC1Cc2cc(-c3nccc(N4CCC(O)CC4)n3)cc(F)c2O1` (centres undefined) to `NCC1Cc2cc(-c3nccc(N4CCC(O)CC4)n3)cc(Cl)c2O1` (centres undefined), the INHIBITION falls from 83.1% to 80.6%.

Compared with `O=C(NC[C@H]1C[C@@H]2CCN1C[C@@H]2CN1CCCC1)c1ccco1`, `O=C(c1ccnnc1)N1C[C@@H]2OCCN(CCN3CCCC3)[C@@H]2C1` is higher in INHIBITION: -62.4% for the first, -53.7% for the second.

Going from `CN1CCCCC1c1ncc2c(n1)CCN(Cc1ccc(F)cc1)C2` (centres undefined) to `CN1CCCCC1c1ccc(-n2ccnc2)nc1` (centres undefined), the INHIBITION falls from 86.4% to -5.64%.

Compared with `Cc1nc(COC[C@H]2CC[C@H]3NCC[C@H]3O2)cs1`, `CN(Cc1nc2ccsc2c(=O)[nH]1)C[C@@H]1CCCN2CCCC[C@H]12` is higher in INHIBITION: -29.9% for the first, -20.7% for the second.

Compared with `Cc1noc([C@]23COC[C@H]2CN(C(C)C)C3)n1`, `Cc1ccc(-c2noc(CC[C@@H]3CCCN4CCCC[C@H]34)n2)nn1` is lower in INHIBITION: -38.3% for the first, -74.3% for the second.

First: Fc1ccccc1Cn1c(C2CCNCC2)cc2cccnc21
Second: Fc1cccc(F)c1Cn1c(C2CCNCC2)cc2cccnc21
The INHIBITION of the first is higher: 88.7% for the first, 80.6% for the second.

First: CN(Cc1ccccc1-n1cccn1)C[C@@H]1CCCN2CCCC[C@H]12
Second: CC(C)(NCc1cccc(O)c1)c1ccc2c(c1)OCO2
The INHIBITION of the first is lower: 76% for the first, 88.9% for the second.
